Tau fluor counter = counter-screen for tau fibril formation inhibitors; tau K18 P301L Alexa594 fluorescence, heparin fibrillization; Potency, µM (series often up to 57.7 µM); 0.93% of 280,000 active; AID 1463; note: nearly all actives have a fitted effect of over 55% in size
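Human K18 P301L tau (15 uM unlabeled plus 0.24 uM Alexa 594-labeled, final) in 100 mM sodium acetate pH 7 was mixed with compound and 20 uM heparin and incubated 6 hr at 37 C.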
PLK1 PBD block = PLK1 (human) polo-box domain binding inhibition; P53350; Plk1 PBD binding of FITC phosphopeptide, fluorescence polarization; Potency, µM, usual class: inhibitors; 2.8% of 360,000 active; AID 720504; note: series mostly up to about 57 µM; nearly all actives have a fitted effect of over 65% in size
Target sequence (P53350 whole entry, looked up, the tested form may be a part): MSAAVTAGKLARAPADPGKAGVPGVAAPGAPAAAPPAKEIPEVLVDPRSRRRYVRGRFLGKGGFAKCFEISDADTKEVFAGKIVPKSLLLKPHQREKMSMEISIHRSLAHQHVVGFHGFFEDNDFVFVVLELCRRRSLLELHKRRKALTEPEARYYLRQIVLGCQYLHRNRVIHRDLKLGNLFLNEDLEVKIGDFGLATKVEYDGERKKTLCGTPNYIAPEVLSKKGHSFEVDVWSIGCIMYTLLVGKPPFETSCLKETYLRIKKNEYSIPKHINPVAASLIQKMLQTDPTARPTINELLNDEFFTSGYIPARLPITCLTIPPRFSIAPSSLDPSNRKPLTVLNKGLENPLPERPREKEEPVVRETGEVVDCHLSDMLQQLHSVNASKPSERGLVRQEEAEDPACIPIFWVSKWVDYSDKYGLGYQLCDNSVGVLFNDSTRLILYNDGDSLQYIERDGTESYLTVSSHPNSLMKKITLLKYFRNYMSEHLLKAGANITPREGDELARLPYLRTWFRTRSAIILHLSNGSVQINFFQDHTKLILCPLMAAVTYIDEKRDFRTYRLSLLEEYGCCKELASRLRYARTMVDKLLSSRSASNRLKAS
Sfp inh = blocks B. subtilis Sfp PPTase activity | Q9F4F7 | Biochemical Sfp PPTase activity, qHTS | Potency, µM, usual class: inhibitors | 3.5% of 310,000 active | AID 1490;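 note: the enzyme is Sfp with the accession as filed and its product quenches rhodamine fluorescence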
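Sfp 15 nM + cpd, 15 min RT; start w/ rhodamine-CoA 5 uM, BHQ-2-YbbR 12.5 uM (final); 50 mM Hepes pH 7.6, 10 mM MgCl2, 0.01% NP-40, 0.01% BSA; read 525/598 nm at 0 and 30 min.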
VDR inhibitor = vitamin D3 receptor (human) inhibition; 0.93% of 400,000 active; AID 504847; Potency, µM, actives largely listed as inhibitors; P11473; VDR-SRC2-3 peptide fluorescence polarization, 2 h
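Reagent solutions, kept cold and dark, are dispensed first; compounds are then pinned in at 23 nl, plates briefly spun, and incubated 2 h at ambient temperature. Inhibition of VDR–SRC2-3 peptide binding is read by fluorescence polarization.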
Tau fibril FP = inhibitors of human tau fibril formation; K18 P301L tau heparin fibrillization, Alexa594 FP, 6 h; Potency, µM (highest dose often 57.7 µM), usual class: inhibitors; 0.39% of 280,000 active; note: nearly all actives have a fitted effect of over 55% in size
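FP of Alexa 594-tau after heparin (20 uM) induction. Substrate: human K18 P301L, 15 uM unlabeled, 0.24 uM labeled. Buffer 100 mM sodium acetate pH 7. 6 hr, 37 C.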
Tau fibril ThT = blocks human tau fibril formation measured by thioflavin T | P10636 | AID 1460 | 2.1% of 270,000 active | recombinant tau K18 P301L (four-repeat tau fragment), heparin-induced fibrillization, ThT fluorescence | Potency, µM (top dose mostly 57.4 µM), actives largely listed as inhibitors; note: nearly all actives have a fitted effect of over 55% in size
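Recombinant human tau K18 fragment […] carrying P301L, 15 uM unlabeled plus 0.24 uM Alexa 594-labeled, was fibrillized with 20 uM heparin in 100 mM sodium acetate pH 7 for 6 hr at 37 C; 30 uM ThT fluorescence read after 1 hr.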
Large screens that a line does not name were inactive; ! = not active in a repeat; [ ] = dose if it differs, or a comment. Compounds with a hit are over-represented: about 6% of the library has one in this group of screens. Calls come from the whole dose curve; as a rule, active = well fitted curve in the direction sought with a large enough effect; inconclusive = small, poorly fitted or top-dose-only effect, or another doubt; inactive = no such curve, though single readings can be large; an effect the other way counts as inactive or inconclusive.

Nc1[nH]n(-c2ccccc2)c(=O)c1N=Nc1ccc2c(c1)OCO2	Tau fluor counter 10µM[quencher], VDR inhibitor inconclusive, Tau fibril FP inconclusive, Tau fibril ThT 2.2µM
COc1ccc(C=NNc2nc3ccccc3s2)cc1	none (no result: Tau fluor counter, Sfp inh, Tau fibril FP, Tau fibril ThT)
CCOC(=O)CCCc1ccc(/C(C)=N/NC(=S)NC)cc1	none (no result: Tau fibril ThT)
CCOc1ccc(Cl)cc1S(=O)(=O)N1CCC(C(=O)NC2CC2)CC1	VDR inhibitor inconclusive (no result: Tau fluor counter, Tau fibril FP, Tau fibril ThT)
COCCN1C(=O)/C(=C/c2ccc(N3CCCC3)cc2)SC1=S	Tau fibril ThT inconclusive
CCc1[nH]nc2c1C(c1ccc(C)o1)C(C#N)=C(N)O2 (stereo not drawn)	none
OCCOCCN1CCN(C2=Nc3ccccc3Sc3ccccc32)CC1	Sfp inh 50µM!
CCN(CC)CCCNC(=O)c1ccc2c3n(nc2c1)-c1ccc(Cl)cc1CO3	none (no result: Tau fluor counter, Sfp inh, Tau fibril FP, Tau fibril ThT)
O=[N+]([O-])c1ccc(C2Oc3ccccc3C3CC(c4ccccc4)=NN32)s1 (stereo not drawn)	Tau fluor counter 14µM[quencher], Tau fibril FP inconclusive, Tau fibril ThT 14µM (no result: PLK1 PBD block, VDR inhibitor)
Oc1cccc(-c2nc(-c3cccs3)c(-c3cccs3)[nH]2)c1	Tau fluor counter 13µM[quencher], Tau fibril FP inconclusive, Tau fibril ThT 16µM (no result: PLK1 PBD block, Sfp inh)
NC(=O)c1nsc(C(=O)N(CC(=O)NC2CCCCC2)c2ccc(Cl)cc2)c1N	none (no result: Tau fluor counter, Tau fibril FP, Tau fibril ThT)
CCCNC(=O)C1(C)CCCN(Cc2ccc(C(=O)OCC)o2)C1 (stereo not drawn)	none (no result: Tau fluor counter, Sfp inh, VDR inhibitor, Tau fibril FP, Tau fibril ThT)
CC(C)(C)c1ccc(C(=O)NN=C2CCCC2)cc1	none (no result: Tau fluor counter, Tau fibril FP, Tau fibril ThT)
C(=C\c1ccco1)/c1ccc2ccccc2n1	Sfp inh 50µM, Tau fibril FP inconclusive, Tau fibril ThT 32µM
CC(=O)c1cccc(NCC(=O)c2ccc(C)c([N+](=O)[O-])c2)c1	PLK1 PBD block inconclusive, Sfp inh 17.8µM, VDR inhibitor inconclusive (no result: Tau fluor counter, Tau fibril FP, Tau fibril ThT)
O=C(CCC1N=C2c3ccccc3N=C(SCC(=O)Nc3ccc(F)cc3)N2C1=O)NCc1cccs1 (stereo not drawn)	none (no result: PLK1 PBD block, Sfp inh)
COc1ccccc1N1CCN(C(=O)c2cc(=O)c3ccc(C)cc3o2)CC1	none (no result: Tau fluor counter, Tau fibril FP, Tau fibril ThT)
Cc1ccc(C)c(C(O)c2ncc(-c3ccc(Cl)cc3)[nH]2)c1 (stereo not drawn)	none (no result: Tau fluor counter, Sfp inh, VDR inhibitor, Tau fibril FP, Tau fibril ThT)
CCOc1cc(C(c2c(C)[nH][nH]c2=O)c2c(C)[nH][nH]c2=O)cc(Br)c1OC	PLK1 PBD block inconclusive (no result: Tau fluor counter, Tau fibril FP, Tau fibril ThT)
COc1ccc(-c2cc(-c3cccs3)c(C#N)c(SCC(=O)NCc3ccco3)n2)cc1	Sfp inh 56.2µM
CC(C)OC(=O)c1cccc(C(=O)O)n1	Sfp inh 50µM
Cc1ccc(S(=O)(=O)N2CN(Cc3ccco3)c3nc4ccccc4nc32)cc1	none
N#C/C(=C/c1ccc2c(c1)OCO2)C(=O)NCCc1c[nH]c2ccccc12	Tau fluor counter 20µM[quencher], Tau fibril ThT 12.6µM
CCc1nnc(NC(=O)CSc2sc3c(O)cc(=O)[nH]c3c2C#N)s1	PLK1 PBD block 30µM, Sfp inh 79µM (no result: Tau fluor counter, Tau fibril FP, Tau fibril ThT)
CC(C)C1C(=O)N(Cc2cn(CC3CCCCC3)nn2)CCS(=O)(=O)N1Cc1ccc(-c2ccccc2)cc1 (stereo not drawn)	none (no result: Tau fluor counter, Sfp inh, VDR inhibitor, Tau fibril FP, Tau fibril ThT)
Cc1ccc(C(=O)C2=C(O)C(=O)N(Cc3ccco3)C2c2cccc(Cl)c2)o1 (stereo not drawn)	VDR inhibitor inconclusive (no result: Tau fluor counter, Tau fibril FP, Tau fibril ThT)
CCN(c1ccccc1)S(=O)(=O)c1ccc(Cl)c(NC(=O)CN(C)C2CCN(C)CC2)c1	Sfp inh 79µM (no result: Tau fluor counter, Tau fibril FP, Tau fibril ThT)
CCOC(=O)C(=Cc1ccc(-n2cncn2)cc1)C(=O)OCC	PLK1 PBD block inconclusive, VDR inhibitor 16µM, Tau fibril ThT inconclusive
O=C1C(C=Nc2ccccc2O)=C(O)c2ccccc21	Tau fibril ThT inconclusive
CCOC1=C2CN(S(=O)(=O)c3ccc(C)cc3)[C@H](c3ccccc3)C[C@@H]2N(S(=O)(=O)c2ccc(Br)cc2)[C@H](c2ccccc2)C1	none (no result: Tau fluor counter, Sfp inh, VDR inhibitor, Tau fibril FP, Tau fibril ThT)
CCCCOc1cccc(C2C(C(=O)c3ccc(C)o3)=C(O)C(=O)N2c2nnc(C)s2)c1 (stereo not drawn)	PLK1 PBD block inconclusive, Sfp inh 50µM (no result: Tau fluor counter, Tau fibril FP, Tau fibril ThT)
CCNc1ccc(C(=O)NN=C2CCCC2)cc1[N+](=O)[O-]	Tau fibril ThT 8.9µM
Cc1cc(O)c2c(c1O)C(=O)c1c(O)cc(C)c(O)c1C2=O	VDR inhibitor inconclusive, Tau fibril ThT inconclusive (no result: PLK1 PBD block)
CCOc1ccc(NC(=S)NS(=O)(=O)c2cc(Br)ccc2OCC)cc1	PLK1 PBD block 12µM, VDR inhibitor inconclusive (no result: Tau fluor counter, Sfp inh, Tau fibril FP, Tau fibril ThT)
Cc1ccc(-n2cccc2/C=C2/C(=N)N3C(=NC2=O)SN=C3S(C)(=O)=O)cc1Cl	PLK1 PBD block 27µM, Sfp inh 89µM, VDR inhibitor inconclusive, Tau fibril ThT inconclusive
COCCCNC(=O)CSc1nc2cc3c(cc2c(=O)n1CCCCCC(=O)NCc1ccc(OC)cc1)OCO3	none (no result: PLK1 PBD block, Sfp inh)
O=C(Nc1ccc(F)cc1)C(c1cc2ccccc2o1)N1CCN(CC(=O)N2CCCC2)CC1 (stereo not drawn)	none (no result: Tau fluor counter, Sfp inh, VDR inhibitor, Tau fibril FP, Tau fibril ThT)
CCOc1ccc(NC(=S)Nc2ccc(Br)cc2Cl)cc1	Sfp inh 40µM, Tau fibril ThT inconclusive
